Results filed as inconclusive are left out. A call without a number means that no potency is given here. The source made the active and inactive calls. Calls come from the whole dose curve; as a rule, active = well fitted cell-killing curve with a large enough effect; inconclusive = small, poorly fitted or top-dose-only effect; inactive = flat fitted curve, though single readings scatter. Numbered stars: 1 amine (or outer) side, 2 acyl side, 3 side chain; on linkers, the order of the positions; unused ones are H or OH. Bridge positions count the residues as written; N and C are the ends. Square brackets hold non-standard residues; d marks the D form. Peptide text beside a SMILES is read from it. I, II: the chains in the order shown. Actinocin(9to1) = Cc1c2oc3c(C)ccc(C(=O)[*:1])c3nc-2c(C(=O)[*:2])c(N)c1=O; NMeV = CN[CH](C(=O)O)C(C)C; Sar = CNCC(=O)O
Potency is the fitted concentration of half-maximal effect.

A short description of this test: Quantitative highthroughput screen to assess conditional lethalithy of NOMO1 cells grown in RPMI1640 with untreated serum (RPMI+s) (AID 1963876). Note: nearly all actives have a fitted effect of over 35% in size. The conditions noted are these: NOMO1 AML cells in RPMI+serum, CellTiter-Glo viability, 48 h; series mostly up to 45.8 µM. From the text:
Assay Provider: Jason Cantor Ph.D.
Department of Biochemistry
University of Wisconsin-Madison, Madison, WI, USA
Chemical screening studies have identified drug sensitivities across hundreds of cancer cell lines but most putative therapeutics fail to translate. Discovery and development of drug candidates in models that more accurately reflect nutrient levels in human blood is a major challenge. Here we performed high-throughput screens in conventional versus Human Plasma-Like Medium (HPLM) to identify compounds that were "missed" when screening using the artificial culture condition. Sets of conditional anticancer compounds spanned phases of clinical development and included non-oncology drugs were assessed. […] We also traced conditional phenotypes for several chemotherapeutics to availability of HPLM-specific metabolites and confirmed others for compounds whose reported targets are encoded by nonessential genes. Our findings establish generalizable strategies for exploiting conditional lethality in HPLM to reveal therapeutic candidates and mechanisms of action in cancer cells.
Described herein are the results of each viability screens against three cell lines: NOMO1 (an acute myeloid leukemia cell line); P12-Ichikawa (a T-cell acute lymphoblastic leukemia); and SEM (a B-cell ALL). Each assay was screened using 3 different cell culture media: homemade human plasma-Like medium with 10% dialyzed fetal bovine serum (HPLM+ds); RPMI1640 with 10% untreated FBS and 5mM glucose (RPMI+s); and RPMI1640 with 10% dialyzed fetal bovine serum and 5 mM glucose (RPMI+ds).
PROTOCOL TABLE (as described by Inglese J, Shamu CE and Guy RK. 2007)
SEQUENCE No. (e.g., 1, 2, 3, etc.); […] (e.g., Cells, Incubation, Reagent, etc.); VALUE and DESCRIPTION.
1; Cells; 5 uL; white, solid bottom 1536-well Greiner assay plate.
2; Compounds; 23 nL; Kalypsis pin tool (Wako USA) equipped with a 1536-well pin head to transfer to the assay plates.
3; Incubation; 48 hours; 37C incubation.
4; Reagent; 3 uL; CellTiter Glo (Promega).
5; Incubation; 5 min, room temperature
6; Detection; Luminescence, Viewlux PerkinElmer.
NOTES (numbers refer to Sequence numbers above)
1. Briefly, 5 ul of cell reagent was dispensed using a Multidrop Combi Dispenser. The NOMO1 and SEM cells were plated at 500 cells/well and the P12-Ichikawa line at 1000 cells/well.
2. After seeding the cells, 23 nL of MIPE 4.1 library compounds (in DMSO) were added to each plate using a Kalypsys 1536 Pintool dispenser. Bortezomib at final concentration of […] and DMSO were added to each plate as positive and negative controls respectively. For each screen, MIPE 4.1 compounds were added over an eleven-point concentration range […] in 3-fold dilutions.
3. Each plate was covered with a stainless steel gasketed lid to prevent evaporation and incubated for 48 hour at 37C, 95% relative humidity, and 5% CO2.
4-5. Three microliter CellTilter-GloTM luminescent substrate mix (Promega) reagent was added to the assay plate and incubated at room temperature for 5 min.
6. The luminescence signal was measured using a ViewLux (PerkinElmer) multiplate reader with a 2 second exposure time per plate. Data for each compound were normalized as percent viability such that measurements for DMSO and the empty well controls in each plate were defined as 100% and 0%, respectively.
(In general: ATP-based viability assays read luminescence as a measure of living cells.)
Consider `Nc1ccn([C@@H]2C(F)=C(CO)[C@@H](O)[C@H]2O)c(=O)n1`, for which the Potency is 5.24 µM (active).
As for `COc1ccc(C2Sc3ccccc3N(CCN(C)C)C(=O)C2OC(C)=O)cc1` (stereo not given), the Potency entry was “inactive”.
Turning to `Cc1ccc(C(=O)Nc2ccc(Oc3cc4cnn(C)c4cc3-c3cn[nH]c3)c(F)c2)c(=O)n1-c1ccc(F)cc1`, the Potency was 8.31 µM (active).
To `CC(=O)OCC(=O)[C@@]1(O)CC[C@H]2[C@@H]3CCC4=CC(=O)CC[C@]4(C)[C@@H]3C(=O)C[C@@]21C` belongs “inactive”; to `CNC[C@H](O)c1ccc(O)c(O)c1`, “inactive”.
Then `O=c1ccn([C@@H]2O[C@H](CO)[C@H](O)[C@@H]2F)c(=O)[nH]1`, with “inactive”.
To `O=C(O)C1=CC(O)C(O)[C@H](O)C1` (stereo not given in full) belongs “inactive”; to `CC(=O)SC[C@@H](C)C(=O)N1CCC[C@H]1C(=O)N[C@@H](Cc1ccccc1)C(=O)O`, “inactive”; to `CNc1nccc(-c2cccnc2Oc2cc(C(=O)Nc3cccc(C(F)(F)F)c3)ccc2C)n1`, “inactive”.
For `COc1cc2c(cc1OC)CC(=O)N(CCCN(C)C[C@H]1Cc3cc(OC)c(OC)cc31)CC2`, the Potency result is “inactive”.
Take `COC(=O)C1=CO[C@@H](O)[C@@H]2C(CO)=CC[C@@H]12`: the Potency entry was “inactive”.
Then `Cc1cc2c(F)c(Oc3ncnn4cc(OC[C@@H](C)O)c(C)c34)ccc2[nH]1`, with “inactive”; and `Cc1c2oc3c(C)ccc(C(=O)NC4C(=O)NC(C(C)C)C(=O)N5CCCC5C(=O)N(C)CC(=O)N(C)C(C(C)C)C(=O)OC4C)c3nc-2c(C(=O)NC2C(=O)NC(C(C)C)C(=O)N3CCCC3C(=O)N(C)CC(=O)N(C)C(C(C)C)C(=O)OC2C)c(N)c1=O` (stereo not given) (I: TVP[Sar][NMeV] / II: TVP[Sar][NMeV]; ester I:1-I:C, II:1-II:C; linker I:N-II:N via Actinocin(9to1); configuration not given here), with “inactive”; and `COc1ccc(-c2ccc3c(N4CCOCC4)nc(N4C[C@@H](C)O[C@@H](C)C4)nc3n2)cc1CO`, with 2.96 µM (active).
To `Oc1ccc(OCc2ccccc2)cc1` belongs “inactive”; to `COc1ccccc1OCC(O)COC(N)=O` (stereo not given), “inactive”; to `COc1cc([C@H]2Oc3cc([C@H]4Oc5cc(O)cc(O)c5C(=O)[C@H]4O)ccc3O[C@H]2CO)ccc1O`, “inactive”.
To `CC(C)Cc1ccc(C(C)C(=O)O)cc1` (stereo not given) belongs “inactive”; to `COc1cc2c(c(OC)c1OC)-c1ccc(OC)c(=O)cc1[C@@H](NC(C)=O)CC2`, “inactive”.
`O=C(O)c1cc(=O)c2c(OCC(O)COc3cccc4oc(C(=O)O)cc(=O)c34)cccc2o1`: the Potency result is “inactive”.
Consider `O=C1NC(=O)C(c2cnc3ccccn23)=C1c1cn2c3c(cc(F)cc13)CN(C(=O)N1CCCCC1)CC2`, for which the Potency result is “inactive”.
As for `COc1cc(NS(=O)(=O)c2ccc(N)cc2)nc(OC)n1`, the Potency entry is “inactive”.
To `NC(=O)c1ccc(-c2nc(-c3ccc4c(c3)OCO4)c(-c3ccccn3)[nH]2)cc1` belongs “inactive”.
On to `COCCNCCCn1c(C(=O)CF)c(-c2ccc(C)cc2)c2c(N)ncnc21`, for which the Potency result is “inactive”.
Then `Cc1cnc(NC(=O)C2=C(O)c3ccccc3S(=O)(=O)N2C)s1`, with “inactive”.
Then `CC(=O)O[C@@]12CO[C@H]1C[C@H](O)[C@@]1(C)C(=O)[C@H](O)C3=C(C)[C@@H](OC(=O)C(O)[C@@H](NC(=O)OC(C)(C)C)c4ccccc4)C[C@@](O)([C@@H](OC(=O)c4ccccc4)[C@@H]21)C3(C)C` (stereo not given in full), with “inactive”; and `C[C@]12CC[C@@H]3c4ccc(O)cc4CC[C@H]3[C@H]1C[C@@H](O)[C@H]2O`, with “inactive”; and `O=C(NC(Cc1cc(=O)[nH]c2ccccc12)C(=O)O)c1ccc(Cl)cc1` (stereo not given), with “inactive”.
Then `c1ccc2[nH]c(-c3cscn3)nc2c1`, with “inactive”.
On to `NS(=O)(=O)NCCNc1nonc1C(=Nc1ccc(F)c(Br)c1)NO`, for which the Potency was 2.63 µM (active).
To `CC=CC(=O)N(CC)c1ccccc1C` belongs “inactive”.
Turning to `CN(C)c1ccc(-c2nc3ncc(Cl)c(N4CCN(CC(=O)Nc5nccs5)CC4)c3[nH]2)cc1`, the Potency result is “inactive”.
In the case of `O=C(NC1CCNCC1)c1[nH]ncc1NC(=O)c1c(Cl)cccc1Cl`, the Potency is 1.32 µM (active).
Then `C[C@]12CC[C@@H]3c4ccc(O)cc4C[C@@H](CCCCCCCCCS(=O)CCCC(F)(F)C(F)(F)F)[C@H]3[C@H]1CC[C@H]2O` (stereo not given in full), with “inactive”; and `CCN(CC)CCCC(C)Nc1nc(C)cc(Nc2ccc3nc(C)cc(N)c3c2)n1` (stereo not given), with “inactive”.
Then `O=C(Nc1ccc(F)c(C(F)(F)F)c1)Nc1nnc(-c2ccncc2)s1`, with “inactive”; and `Nc1nc(Nc2ccc(S(N)(=O)=O)cc2)nn1C(=O)c1c(F)cccc1F`, with 16.6 µM (active).
Then `Cc1cn([C@H]2C=C[C@@H](CO)O2)c(=O)[nH]c1=O`, with “inactive”; and `C[C@@H]1COCCN1c1cc(C2(S(C)(=N)=O)CC2)nc(-c2ccnc3[nH]ccc23)n1` (stereo not given in full), with 4.67 µM (active).
In the case of `CCOC(=O)[C@H](CCc1ccccc1)N[C@H]1CS[C@H](c2cccs2)CN(CC(=O)O)C1=O`, the Potency was 10.5 µM (active).

For the origin of these results see PubChem BioAssay (NCATS).
